# Experimental data taken from PubChem BioAssay (NCATS).
# Inconclusive results are not listed. Entries that show only a call come without a potency. The source made the active and inactive calls. The call rests on the fitted dose curve; in most records, active means well fitted curve in the direction sought with a large enough effect; inconclusive means small, poorly fitted or top-dose-only effect, or another doubt; inactive means no such curve, though single readings can be large; an effect the other way counts as inactive or inconclusive. Non-standard residues stand in square brackets, D forms with d. Residues, ends and D or L forms follow the SMILES beside them. Dip = N[C@H](C(=O)O)C(c1ccccc1)c1ccccc1
# Columns and labels:
# [1] = BET inhibitor-based combinations targeting novel dependencies in MECOM-rearranged (r) AML: UCSD-AML1 cell line (AID 2202235); details: UCSD-AML1 AML cells viability, CellTiter-Glo, 48 h; series mostly up to 46 µM; further: nearly all actives have a fitted effect of over 40% in size
# Procedure, shortened: (§1)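 Seeding density was 500 cells/well, and drug exposure lasted 48 hr under standard culture conditions. Read-out used CellTiter-Glo reagent with a 15 min room-temperature incubation before luminescence measurement; AUC and Z-AUC summarize the normalized responses.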
# [2] = BET inhibitor-based combinations targeting novel dependencies in MECOM-rearranged (r) AML: AML-191 cell line (AID 2202236; further: nearly all actives have a fitted effect of over 35% in size); details: AML-191 viability, CellTiter-Glo luminescence, 48 h; series mostly up to 46 µM
# Procedure, shortened: (§2)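 Readout: CellTiter-Glo luminescence. Exposure: 48 h, 11 concentrations, 500 cells/well. Metric: AUC and within-line Z-AUC after DMSO/empty-well normalization.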
# [3] = BET inhibitor-based combinations targeting novel dependencies in MECOM-rearranged (r) AML: AML-194 cell line (AID 2202237; further: nearly all actives have a fitted effect of over 40% in size); details: AML-194 (MECOM-r AML) viability, CellTiter-Glo, 48 h; series mostly up to 46 µM
# Procedure, shortened: as §2
# [4] = BET inhibitor-based combinations targeting novel dependencies in MECOM-rearranged (r) AML: MV-4-11 cell line (AID 2202233); details: MV-4-11 AML viability, CellTiter-Glo luminescence, 48 h; series mostly up to 46 µM; further: nearly all actives have a fitted effect of over 45% in size
# Procedure, shortened: as §1
# [5] = BET inhibitor-based combinations targeting novel dependencies in MECOM-rearranged (r) AML: HNT-34 cell line (AID 2202234); details: HNT-34 AML viability, CellTiter-Glo luminescence, 48 h; series mostly up to 46 µM; further: nearly all actives have a fitted effect of over 35% in size
# Procedure, shortened: as §1
# Potency means the concentration at half of the fitted maximal effect.
compound,measurement,setting,value
CCc1cnn2c(NCc3ccc[n+]([O-])c3)cc(N3CCCC[C@H]3CCO)nc12,Potency,[1],0.0235 µM (active)
same,Potency,[2],0.0263 µM (active)
same,Potency,[3],0.0372 µM (active)
CN(C)CCOc1ccc(/C(=C(/CCCl)c2ccccc2)c2ccccc2)cc1,Potency,[1],inactive
C=CC(=O)N1CC(N2CCN(C(=O)CNc3cc(C4(C)CC4)c(Cl)cc3O)CC2)C1,Potency,[1],inactive
same,Potency,[2],inactive
same,Potency,[3],inactive
CCOC(=N)c1nc2ccc3ncnc(Nc4cc(F)c(F)cc4Cl)c3c2s1,Potency,[4],16.6 µM (active)
same,Potency,[2],5.25 µM (active)
same,Potency,[3],6.61 µM (active)
O=C(CCNC(=O)c1ccc(OC(F)(F)F)cc1)N[C@@H]1CCCc2ccccc21,Potency,[1],inactive
same,Potency,[3],inactive
O=c1ncccn1[C@@H]1O[C@H](CO)[C@@H](O)[C@H]1O,Potency,[5],inactive
same,Potency,[2],inactive
same,Potency,[3],inactive
C[C@@H]1CC[C@@]2(OC1)OC1CC3C4CC=C5CC(O)CCC5(C)C4CCC3(C)C1[C@@H]2C (some centres not stated),Potency,[1],inactive
Cc1noc(-c2ccc(-c3ccc(C4(C(=O)O)CC4)cc3)cc2)c1NC(=O)O[C@H](C)c1ccccc1,Potency,[3],inactive
CO[C@H]1C[C@@H]2CC[C@@H](C)[C@@](O)(O2)C(=O)C(=O)N2CCCC[C@@H]2C(=O)O[C@H]([C@@H](C)C[C@@H]2CC[C@H](O)[C@H](OC)C2)CC(=O)[C@H](C)C=C(C)[C@@H](O)[C@@H](OC)C(=O)[C@H](C)C[C@H](C)C=CC=CC=C1C,Potency,[1],0.0017 µM (active)
CC(C)c1onc(-c2c(Cl)cccc2Cl)c1COc1ccc(/C=C/c2cccc(C(=O)O)c2)c(Cl)c1,Potency,[1],inactive
same,Potency,[2],inactive
same,Potency,[3],inactive
O=C(NO)C1(CS(=O)(=O)c2ccc(Oc3ccc(Cl)cc3)cc2)CCOCC1,Potency,[5],8.33 µM (active)
CN[C@@H](C)C(=O)N[C@H](C(=O)N1CCC[C@H]1C(=O)Nc1snnc1-c1ccccc1)C1CCCCC1,Potency,[5],inactive
same,Potency,[3],3.32 µM (active)
CC1=C(c2ccc(O)cc2)[C@H](c2ccc(OCCN3CCCCC3)cc2)Oc2cc(O)ccc21,Potency,[3],inactive
CC(=O)N1CCN(c2ccc(NC(=O)Cc3cnc(-c4ccnc(F)c4)c(C)c3)nc2)CC1,Potency,[5],inactive
same,Potency,[3],inactive
Cc1cc(Oc2ccc3nc(COc4ccc(CC5SC(=O)NC5=O)cc4)n(C)c3c2)cc(C)c1N (configuration not stated),Potency,[5],inactive
same,Potency,[1],inactive
same,Potency,[3],inactive
C=C1C[C@H]2C=Nc3cc(OCCCOc4cc5c(cc4OC)C(=O)N4CC(=C)C[C@H]4C=N5)c(OC)cc3C(=O)N2C1,Potency,[4],inactive
same,Potency,[1],inactive
same,Potency,[3],0.0015 µM (active)
C#C[C@]1(O)CC[C@H]2[C@@H]3CCc4cc(O)ccc4[C@H]3CC[C@@]21C,Potency,[4],20.9 µM (active)
same,Potency,[2],14.8 µM (active)
same,Potency,[3],20.9 µM (active)
CCCCCCCCCCCCCC(=O)N[C@H](CO)[C@H](O)c1ccc([N+](=O)[O-])cc1,Potency,[1],inactive
same,Potency,[3],inactive
CN(C)CCNC(=O)COc1c2cccc1Cc1cccc(c1OCC(=O)NCCN(C)C)Cc1cccc(c1OCC(=O)NCCN(C)C)Cc1cccc(c1OCC(=O)NCCN(C)C)C2,Potency,[1],0.428 µM (active)
same,Potency,[2],0.428 µM (active)
Cc1cc(Nc2ncnc3ccc(NC4=NC(C)(C)CO4)cc23)ccc1Oc1ccn2ncnc2c1,Potency,[1],inactive
C[C@@]1(c2ncncc2F)NC(=O)c2cc(-c3cn[nH]c3)ccc21,Potency,[4],14.8 µM (active)
same,Potency,[2],20.9 µM (active)
N#C/C(=C(/N)Sc1ccc(N)cc1)c1ccccc1C(F)(F)F,Potency,[4],18.6 µM (active)
same,Potency,[2],5.9 µM (active)
same,Potency,[3],16.6 µM (active)
NCCCC[C@H](NC(=O)[C@@H](NC(=O)[C@H](Cc1c[nH]c2ccccc12)NC(=O)[C@H](CCCCN)NC(=O)[C@H](CCCCN)NC(=O)[C@H](Cc1c[nH]c2ccccc12)NC(=O)[C@H](Cc1c[nH]c2ccccc12)NC(=O)[C@H](CCCCN)NC(=O)[C@@H](N)CCCCN)C(c1ccccc1)c1ccccc1)C(N)=O (H-KKWWKKW[Dip]K-NH2),Potency,[3],inactive
